# Reference: PubChem BioAssay (NCATS)
# Inconclusive results are not listed. Activity calls are given as the source filed them. Calls come from the whole dose curve; as a rule, active = well fitted inhibition curve with a large enough effect; inconclusive = small, poorly fitted or top-dose-only effect; inactive = flat fitted curve, though single readings scatter.
# Biological target: Voltage-gated inwardly rectifying potassium channel KCNH2 (Homo sapiens) (UniProt Q12809)
# Assay: qHTS Assay for Small Molecule Inhibitors of the Human hERG Channel Activity (AID 588834);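 note: lower thallium flux fluorescence means stronger hERG block; nearly all actives have a fitted effect of over 50% in size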; for activity change, negative = inhibition: top concentration of the series differs between compounds
# Details: U2OS BacMam hERG, FluxOR thallium flux fluorescence; series mostly up to 46.1 µM; activity change, negative = inhibition: at the top concentration
# Summary of the method: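 U2OS cells BacMam-transduced with hERG, 2000 cells/well, compound ~10 min at 37 °C before stimulation buffer. FluxOR thallium flux fluorescence read kinetically on FDSS; decrease indicates block; AC50 from Hill fits.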
# % is set by controls: 0 for no effect and ±100 for the full control effect; potency is the fitted concentration of half-maximal effect.
# Chain of Voltage-gated inwardly rectifying potassium channel KCNH2 (Homo sapiens) (Q12809 whole entry, looked up): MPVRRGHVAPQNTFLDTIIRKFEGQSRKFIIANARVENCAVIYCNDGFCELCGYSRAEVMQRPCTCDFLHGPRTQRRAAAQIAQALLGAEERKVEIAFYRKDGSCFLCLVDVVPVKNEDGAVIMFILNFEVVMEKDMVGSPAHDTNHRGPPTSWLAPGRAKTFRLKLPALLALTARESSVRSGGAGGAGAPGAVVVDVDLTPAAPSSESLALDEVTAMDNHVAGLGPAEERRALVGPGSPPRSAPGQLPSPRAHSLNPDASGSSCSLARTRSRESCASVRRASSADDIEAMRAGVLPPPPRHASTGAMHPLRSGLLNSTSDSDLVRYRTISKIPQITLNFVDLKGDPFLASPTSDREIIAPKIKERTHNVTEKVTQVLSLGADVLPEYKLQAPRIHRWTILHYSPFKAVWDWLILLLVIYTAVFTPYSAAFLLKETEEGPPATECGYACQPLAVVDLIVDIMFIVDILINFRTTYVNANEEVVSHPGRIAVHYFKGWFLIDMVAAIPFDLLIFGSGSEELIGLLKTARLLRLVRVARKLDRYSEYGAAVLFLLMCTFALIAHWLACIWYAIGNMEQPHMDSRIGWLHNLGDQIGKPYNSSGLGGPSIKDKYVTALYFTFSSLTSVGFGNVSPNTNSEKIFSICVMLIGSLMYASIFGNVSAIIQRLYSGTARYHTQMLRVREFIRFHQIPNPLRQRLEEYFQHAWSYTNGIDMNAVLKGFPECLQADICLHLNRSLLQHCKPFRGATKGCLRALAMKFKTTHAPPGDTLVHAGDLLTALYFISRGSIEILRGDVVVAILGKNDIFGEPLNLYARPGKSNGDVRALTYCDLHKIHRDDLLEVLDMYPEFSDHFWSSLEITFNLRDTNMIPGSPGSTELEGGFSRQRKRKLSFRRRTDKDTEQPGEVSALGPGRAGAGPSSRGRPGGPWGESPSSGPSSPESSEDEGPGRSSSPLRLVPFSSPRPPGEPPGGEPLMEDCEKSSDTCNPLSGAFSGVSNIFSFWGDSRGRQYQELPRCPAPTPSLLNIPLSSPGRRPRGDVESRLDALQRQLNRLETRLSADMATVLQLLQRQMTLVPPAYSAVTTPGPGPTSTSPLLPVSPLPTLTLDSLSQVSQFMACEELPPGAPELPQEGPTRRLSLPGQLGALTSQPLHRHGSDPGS
Structure (SMILES),"activity change, negative = inhibition",Potency
CC(=O)[C@@]1(O)CC[C@H]2[C@@H]3C=C(Cl)C4=CC(=O)[C@@H]5C[C@@H]5[C@]4(C)[C@H]3CC[C@@]21C,3.34% (inactive),–
CC[C@H](C)[C@@H]1NC(=O)[C@H](Cc2ccc(O)cc2)NC(=O)[C@@H](N)CSSC[C@@H](C(=O)N2CCC[C@H]2C(=O)N[C@@H](CC(C)C)C(=O)NCC(N)=O)NC(=O)[C@H](CC(N)=O)NC(=O)[C@H](CCC(N)=O)NC1=O,22.5% (inactive),–
CC(=O)N[C@@H]([C@@H](O)[C@H](O)[C@H](O)CO)[C@@H](O)CC(=O)C(=O)O,17.7% (inactive),–
NC(=O)OC[C@@H]1[C@H](NC(=O)/C(=N\OCC(=O)O)c2csc(N)n2)C(=O)N1S(=O)(=O)O,0.525% (inactive),–
CCCC1C(=O)N2C(N(C)C)=Nc3ccc(C)cc3N2C1=O (configuration not stated),-2.03% [at 20.6 µM] (inactive),–
CO[C@@]1(NC(=O)C2SC(=C(C(N)=O)C(=O)O)S2)C(=O)N2C(C(=O)O)=C(CSc3nnnn3C)CS[C@@H]21 (some centres not stated),–,7.08 µM (active)
NC(=O)c1cc[n+](CC2=C(C(=O)O)N3C(=O)[C@@H](NC(=O)C(c4ccccc4)S(=O)(=O)[O-])[C@H]3SC2)cc1 (some centres not stated),4.95% [at 20.6 µM] (inactive),–
COc1ccc(C[C@H](C)NC[C@@H](O)c2ccc(O)c(NC=O)c2)cc1,–,14.1 µM (active)
O=C(CO)[C@@H](O)[C@H](O)[C@@H](O)C(=O)O,5.61% (inactive),–
Oc1ccc(Cl)c2c1CCC2,7.71% (inactive),–
CCOc1cc(-c2nccc3cc(OC)c(OC)cc23)cc(OCC)c1OCC,-1.16% (inactive),–
COC(=O)[C@H]1[C@H]2C[C@@H]3c4[nH]c5cc(OC)ccc5c4CCN3C[C@H]2C[C@H](OC)[C@@H]1OC,–,4.47 µM (active)
